Experimental data taken from PubChem BioAssay (NCI).
About 83,000 compounds went through this panel and 20% of them were active in at least one assay; those are over-represented in the sample as a whole.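 Single-dose data. Exposure time 48 hours. Values below 10 considered active.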 The source made the active and inactive calls.

Tested on: HL-60(TB) leukemia
Assay: NCI-60 one-dose screen, 48 h (100 = growth as untreated, 0 = no growth, -100 = all killed)
Conditions: 10 µM unless noted

SMILES	growth
O=C(NC1CCCCC1)c1ccc(Cl)cc1	92.8% (inactive)
COc1ccc(/C(=C\c2cc(OC)c(OC)c(OC)c2)C(=O)N2CCN(c3ccccc3)CC2)cc1O	106% (inactive)
O=C(Cc1ccc(-c2ccc(OCCN3CCOCC3)cc2)cn1)NCc1ccccc1	-31.2% (active)
COc1cc(NC(C)CCCN2C(=O)c3ccccc3C2=O)c2nccc(C)c2c1OC (stereo not given)	9.5% (active)
CN(/C(N)=N/N=C/c1c2ccccc2cc2ccccc12)C1CCCCC1	35.4% (inactive)
CC(C)C(C)(C)c1ccc(O)cc1	104% (inactive)
CCN1C(=O)N(CC)C2C1N=C(SCc1ccc(Cl)cc1)N2/N=C/C=C/c1ccccc1OC (stereo not given)	37.9% (inactive)
COC(=O)[C@]12CC[C@@H](C)[C@H](C)[C@@H]1C1=CC[C@@H]3[C@@]4(C)C[C@@H](OC(=O)/C=C/c5ccccc5)[C@H](O)[C@@](C)(CO)[C@@H]4[C@H](O)C[C@@]3(C)[C@]1(C)CC2	-20.6% (active)
C=C(C)[C@@H]1CC[C@]2(COCCCN)CC[C@]3(C)[C@H](CC[C@@H]4[C@@](C)(CCCNCCCN)[C@H](C(=C)C)CC[C@]43C)[C@@H]12	-9.28% [100 µM] (active)
COc1ccc(-c2cc(Nc3ccnc(N4CCOCC4)n3)on2)cc1	-29.9% (active)
Ic1ccc(OCCCCn2ccnc2)cc1	3.58% (active)
c1cc(C2CCCCC2)ccc1OCCCCCCN1CCNCC1	-38.4% (active)
CNC(=O)c1nn(C)c2c1C(C)(C)Cc1cnc(Nc3ccc(N4CCN(C)CC4)cc3)nc1-2	-27% (active)
CCOc1cccc(/C=N/NC(=O)c2cccc(Nc3ccnc(C(F)(F)F)c3)c2)c1O	14.1% (inactive)
Cc1cc2nc3c4cc(N)ccc4n(CCN(C)C)c3nc2cc1C	4.7% (active)
CC1CCC2C(C)(C)C3CC12CC1OC13C (stereo not given)	125% (inactive)
COc1ccc(C2=NN(C(=O)COc3ccc(Cl)cc3)C(O)(c3cc(F)c(Cl)cc3Cl)C2)cc1OC (stereo not given)	-42.2% (active)
CC(C)(C)CC(C)(C)N(CSc1ccc(Cl)cc1)CSc1ccc(Cl)cc1	-35.3% (active)
Cc1ccc(S(=O)(=O)Nc2ccc(-c3cc(-c4cccc(F)c4)c(C#N)c(=O)[nH]3)cc2)cc1	87% (inactive)
CCN(CC)CCCC(C)NC(=S)N/N=C(\C)c1ccccn1 (stereo not given)	-3.79% (active)
CCc1cccc(C)c1NC(=O)c1sc2nc3c(cc2c1N)C(=O)CCC3	-22.4% (active)
NS(=O)(=O)c1ccc(N2N=C(c3ccc(Br)cc3)CC2c2cn(-c3ccccc3)nc2-c2ccc(Cl)cc2)cc1 (stereo not given)	89.6% (inactive)
C=C(CNCCO)[C@@H]1CC[C@]2(CO)CC[C@]3(C)[C@H](CC[C@@H]4[C@@]5(C)CCC(NCCc6ccc(O)cc6)C(C)(C)[C@@H]5CC[C@]43C)[C@@H]12 (stereo not given in full)	-52.2% (active)
COC(=O)c1nc(-c2ccccc2)oc1S(=O)(=O)Cc1ccccc1	16.8% (inactive)
Cc1cc(Cl)c2c(N(C)C)cccc2n1	97.3% (inactive)
